# Screens (PubChem BioAssay)
# HT1080 IDH1KD tx: kills HT-1080 cells with IDH1 knockdown; HT-1080 IDH1 knockdown viability, ATP luminescence, 48 h; Potency, µM (titrated, usually from 46.1 µM), for inactives: top-dose activity, negative = toxicity, usual class: cytotoxic; hit rate 2% among 360,000;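 note: potency is the fitted concentration of half-maximal effect; 0% = DMSO wells and -100% = cell-free medium wells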
#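 % activity derives from luminescence (CellTiter-Glo), normalised to DMSO and no-cell wells. HT-1080-IDH1KD cells, 750/well, had 48 h compound exposure at 37 °C.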
# IL-1B inflam inh: inflammasome signaling inhibition, IL-1 beta readout; THP-1 LPS/ATP IL-1B secretion, AlphaLISA, 16 h; stronger effect = lower value; activity change, % at 57.5 µM; hit rate 4.7% among 360,000; AID 743279; in the data active = activity change below about -50%; inconclusive = mostly about -30% to -49%
#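 THP-1 cells pretreated 1 hr with compounds (up to 57.5 uM final), then stimulated with LPS (250 ng/mL final) plus ATP (1.25 mM final); secreted IL-1B measured by AlphaLISA after 16 hr, decreased signal indicating inhibition.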
# 12-LOX inh: blocks human arachidonate 12S-lipoxygenase. AID 1671190. purified 12hLO, xylenol orange hydroperoxide absorbance. Potency, µM (doses to about 108 µM), without a hit: top-dose activity change, negative = inhibition, actives largely listed as inhibitors. hit rate 1.1% among 580,000. P18054; note: potency is the fitted concentration of half-maximal effect
# Target sequence (P18054 whole entry, looked up): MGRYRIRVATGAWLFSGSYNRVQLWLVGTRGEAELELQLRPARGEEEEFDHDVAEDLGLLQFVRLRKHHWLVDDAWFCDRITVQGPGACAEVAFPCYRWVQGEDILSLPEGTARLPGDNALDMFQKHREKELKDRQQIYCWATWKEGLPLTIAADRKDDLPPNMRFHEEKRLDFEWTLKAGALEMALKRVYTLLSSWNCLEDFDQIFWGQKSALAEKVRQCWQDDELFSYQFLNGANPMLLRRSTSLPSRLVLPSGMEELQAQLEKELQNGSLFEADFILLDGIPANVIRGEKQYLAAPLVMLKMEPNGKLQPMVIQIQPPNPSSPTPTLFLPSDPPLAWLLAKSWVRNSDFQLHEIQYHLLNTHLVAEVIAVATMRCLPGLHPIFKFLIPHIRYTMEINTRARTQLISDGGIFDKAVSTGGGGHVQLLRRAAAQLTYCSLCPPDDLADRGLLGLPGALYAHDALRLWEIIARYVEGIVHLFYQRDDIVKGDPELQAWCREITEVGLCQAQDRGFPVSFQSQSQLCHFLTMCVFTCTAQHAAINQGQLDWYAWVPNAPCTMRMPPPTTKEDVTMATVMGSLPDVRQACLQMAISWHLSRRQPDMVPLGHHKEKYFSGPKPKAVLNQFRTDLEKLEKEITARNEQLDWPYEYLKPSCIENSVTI
#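 Purified human 12hLO (150 nM final) in 25 mM Hepes, 0.01% Triton X-100, pH 7.0 was preincubated 15 min at room temperature with compound. Then 40 uM arachidonic acid was added, 30 min. Hydroperoxide was read by Fe-XO absorbance ratio 573/405 nm.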
# DT40 TDP1 no CPT: qHTS for Inhibitors of human tyrosyl-DNA phosphodiesterase 1 (TDP1): qHTS in cells in absence of CPT; Potency, µM (top dose mostly 46.2 µM), for the others: at the top dose activity change, negative = growth inhibition, most hits filed as inhibitors; DT40 Tdp1-/- hTDP1 cells, no CPT, ATP luminescence, 48 h; hit rate 15% among 420,000; note: potency is the fitted concentration of half-maximal effect; nearly all actives have a fitted effect of over 55% in size
#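 Chicken DT40 Tdp1-/- cells complemented with human TDP1, screened without camptothecin (DMSO vehicle only), 400 cells/well. Compounds pin-transferred, cells incubated at 37 °C for at least 48 hr. Growth read as ATP-dependent luminescence (CellTiter-Glo, 30 min at RT).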
# TDP1 cell CPT: growth inhibition of DT40 Tdp1-/-;hTDP1 cells with camptothecin (screen for TDP1 inhibitors) | chicken DT40 Tdp1-/-;hTDP1 cells + 20 nM CPT, ATP luminescence, 48 h | Potency, µM (titrated, usually from 46.2 µM), for the others: at the top dose activity change, negative = growth inhibition, usual class: inhibitors | hit rate 12% among 420,000; note: potency is the fitted concentration of half-maximal effect; nearly all actives have a fitted effect of over 55% in size
#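 Cell growth measured by CellTiter-Glo luminescence after a minimum 48 h, 37 C compound exposure with 20 nM CPT in Tdp1-knockout DT40 cells stably expressing hTDP1, seeded 400/well; qHTS titration format.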
# HT1080NT lethal: kills 2HG-producing HT-1080-NT fibrosarcoma cells | HT-1080-NT fibrosarcoma viability, CellTiter-Glo ATP luminescence, 48 h | Potency, µM (doses to about 46.1 µM), without a hit: top-dose activity, negative = less viability, usual class: cytotoxic | hit rate 1.6% among 360,000;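 note: NT is the 2HG producing partner of a matched IDH1 knockdown line; potency is the fitted concentration of half-maximal effect; 0% = DMSO-treated cells and -100% = media-only wells without cells; nearly all actives have a fitted effect of over 55% in size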
#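 Viability by CellTiter-Glo luminescence after 48 h compound exposure at 37C of HT-1080-NT cells (750/well, RPMI, 5% FBS). % activity scaled between DMSO wells and medium-only wells, then curve-fitted and categorized by curve class.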
# Starred values were filed as active, the others as inactive; i = inactive; ? = inconclusive; . = no result shown; [ ] = dose if it differs, or a comment. Only a selection was taken, and hits are over-represented in it overall. Unless noted, calls come from the whole dose curve; as a rule, active = well fitted curve in the direction sought with a large enough effect; inconclusive = small, poorly fitted or top-dose-only effect, or another doubt; inactive = no such curve, though single readings can be large; an effect the other way counts as inactive or inconclusive. Unless noted, % is set by controls: 0 for no effect and ±100 for the full control effect.
SMILES,HT1080 IDH1KD tx,IL-1B inflam inh,12-LOX inh,DT40 TDP1 no CPT,TDP1 cell CPT,HT1080NT lethal
COc1cc(OC)c(OC)cc1CNCCc1cccc(F)c1,0%,-17,?,?,-27%,-9%
CCOC(=O)c1ncn2c1[C@H]1CCCN1C(=O)c1cc(OC)ccc1-2,.,.,244%,?,?,.
COCCNC(=S)N1Cc2ccccc2-n2nncc2C1,-3%,-6,-18%,-14%,-8%,-1%
C[C@H]1O[C@@H](O[C@H]2CC[C@@]3(C)[C@H](CC[C@@H]4[C@@H]3C[C@@H](O)[C@]3(C)[C@@H](C5=CC(=O)OC5)CC[C@]43O)C2)C[C@H](O)[C@@H]1O[C@H]1C[C@H](O)[C@H](O[C@H]2C[C@H](O)[C@H](O[C@@H]3O[C@H](CO)[C@@H](O)[C@H](O)[C@H]3O)[C@@H](C)O2)[C@@H](C)O1,.,.,-2%,0.94µM*,1.3µM*,.
COc1ccc(CCN(C)Cc2cc(C(C)(C)C)c(O)c(C(C)(C)C)c2)cc1OC,.,.,7.9µM*,.,.,.
O=C(Nc1cccc2ccccc12)c1nn(C23CC4CC(CC(C4)C2)C3)cc1Br,2%,-3,0%,16µM*,23µM*,2%
Cn1nc(-c2cccs2)cc1[C@H]1CN2CC[C@H]1C[C@@H]2CNC(=O)c1ccc2c(c1)OCO2,.,.,28%,.,.,.
CC1CCN(C[C@H]2CN3CC[C@H]2C[C@@H]3CNC(=O)Nc2cccc(C#N)c2)CC1,.,.,49%[176 µM],.,.,.
COc1ccc(Cn2c(O)c(C=Nc3c(C)n(C)n(-c4ccccc4)c3=O)c(=O)[nH]c2=O)cc1,3%,5,-4%,-1%,?,2%
COc1ccc(Cl)cc1NC(=O)C1CCN(c2nnc(C)c3c(C)n(-c4ccccc4)nc23)CC1,.,.,-27%,15µM*,18µM*,.
CC(C)[C@H]1CC2C3CC=C4C[C@@H](O)CC[C@]4(C)C3CC[C@]2(C)[C@H]1O (some centres not stated),-1%,-21,-14%,?,-29%,1%
COc1cc2[nH]c(=O)n(CCCCCC(=O)N3CCN(c4cccc(C(F)(F)F)c4)CC3)c(=O)c2cc1OC,.,.,?,6.5µM*,?,.
COc1cccc(CNCC(O)(c2ccc(Cl)cc2)c2ccc(Cl)cc2)c1,?,-57*,-2%,23µM*,23µM*,?
CC1CCN(C[C@H]2CN3CC[C@H]2C[C@@H]3CNC(=O)Nc2ccccc2)CC1,.,.,25%[176 µM],.,.,.
COc1cccc(-n2c(/C=C/c3cccc(C)c3)nc3ccccc3c2=O)c1,.,.,?,23µM*,?,.
Clc1ccc2c(c1)C(c1ccccc1Cl)=NCc1nnc(N3CCN(CCSc4ccccc4)CC3)n1-2,-8%,28,?,?,26µM*,-5%
NCCc1ccc(OCc2ccccc2)c(OCc2ccccc2)c1,?,-82*,?,12µM*,16µM*,-25%
CCc1c(C)nc(N2CCN(CC)CC2)[nH]c1=O,.,.,-15%,.,.,.
COc1ccc(-n2nc(C)c3c2NC(=O)CSC3c2cccc(O)c2)cc1 (configuration not stated),.,.,-64%,.,.,.
O=[S+]1([O-])NCC2(CCN(CC3CCCC3)C2)Oc2ncccc21 (configuration not stated),.,.,8%[6.33 µM],.,.,.
Cc1ncc2c(n1)C[C@@H]1CC[C@H]2N1C(=O)c1ccc2c(c1)OCO2,.,.,9%,.,.,.
CC(=O)OC1CCC2(C)C3CCC4(C)C(=O)CCC4C3CC[C@H]2C1 (some centres not stated),.,.,-9%,.,.,.
C#CCN(C[C@@H]1[C@@H](OC(=O)Nc2c(C)noc2C)[C@@H](OC(=O)Nc2c(C)noc2C)Cn2c(=O)n(CCCCCC)c(=O)n21)S(=O)(=O)c1ccc(C)cc1,-10%,-59*,?,21µM*,18µM*,-13%
CC(C)NC(=O)NC[C@H]1C[C@@H]2CCN1C[C@@H]2CN1CCN(C)CC1,.,.,4%[176 µM],.,.,.
CCCCC(=O)OCC(=O)[C@]1(O)Cc2c(O)c3c(c(O)c2[C@@H](O[C@H]2C[C@H](NC(=O)C(F)(F)F)[C@H](O)[C@H](C)O2)C1)C(=O)c1c(OC)cccc1C3=O,.,.,.,1.3µM*,1.5µM*,.
SMILES,HT1080 IDH1KD tx,IL-1B inflam inh,12-LOX inh,DT40 TDP1 no CPT,TDP1 cell CPT,HT1080NT lethal
COc1ccc(CCNCc2ccc(Br)cc2)cc1OC,-8%,-27,i,?,21µM*,-25%
O=C1NC(=O)C(=Cc2ccc(SC3CCCCC3)o2)C(=O)N1,?,?,22µM*,?,16µM*,?
O=C1NC(=S)N(c2ccccc2F)C(=O)/C1=C\c1cccs1,-17%,-91*,32µM*,?,21µM*,6%
Cc1csc(NC(=O)C2CCCN(S(=O)(=O)c3ccc4c(c3)oc(=O)n4C)C2)n1 (configuration not stated),0%,9,17%[57.4 µM],?,?,15%
CN(C)Cc1cn(C[C@H]2CC3CCN2C[C@@H]3C(=O)NCc2ccc3c(c2)OCO3)nn1 (some centres not stated),.,.,0%[176 µM],.,.,.
COc1cc(OC)c2c(C)c(CC(=O)N3CCN(CCc4ccccn4)CC3)c(=O)oc2c1,.,.,-4%,.,.,.
C#C[C@H]1CN2CC[C@H]1C[C@@H]2COC(=O)NCCC,.,.,8.9µM*,.,.,.
c1ccc(-c2nn(-c3ccccc3)[n+](-c3ccccc3)n2)cc1,?,15,0%,0.41µM*,0.58µM*,-16%
COc1cc(C)cc(CN2CC=C(c3ccccc3)CC2)c1O,-2%,-13,28%,?,16µM*,1%
Cn1nc(-c2ccc(F)cc2)cc1[C@H]1CN2CC[C@H]1C[C@@H]2CNC(=O)N1CCOCC1,.,.,7%[176 µM],.,.,.
Cc1cc(C)cc(-n2c(/C=C/c3cccc(F)c3)nc3ccccc3c2=O)c1,.,.,6%,?,21µM*,.
CC(C)n1nc(C(=O)NCC2(N3CCOCC3)CCCCC2)c2ccccc2c1=O,.,.,9%,.,.,.
Cc1ccc(N2C(=O)NC(=O)/C(=C\c3cn(CC(=O)O)c4ccccc34)C2=O)cc1,-6%,26,3%,24%,0%,-14%
C=C[C@H]1CN2CC[C@H]1C[C@@H]2CNC(=O)N1CCOCC1,.,.,40%[176 µM],.,.,.
NCCc1nc2ccccc2s1,-2%,23,33%,10%,5%,-7%
